# The campaign covered roughly 290,000 compounds. About 160 (0.055%) were called active. This excerpt belongs to a sample that is enriched for actives. Unmarked numbers belong to inactive results. No stated cut-off is given here; in the data, active means inhibition above about 50%; inactive means the rest.
# Biological target: Tyrosine-protein phosphatase non-receptor type 22 (Homo sapiens) (UniProt Q9Y2R2)
# Assay: PTPN22 lymphoid phosphatase activity blockers – biochemical, fluorescence intensity, uHTS (AID 1779);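 further: plate controls were vehicle with enzyme for no effect and no enzyme for full effect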
# Details: recombinant LYP phosphatase, at 11.5 µM, hits give high values
# Chain of Tyrosine-protein phosphatase non-receptor type 22 (Homo sapiens) (Q9Y2R2 whole entry, looked up): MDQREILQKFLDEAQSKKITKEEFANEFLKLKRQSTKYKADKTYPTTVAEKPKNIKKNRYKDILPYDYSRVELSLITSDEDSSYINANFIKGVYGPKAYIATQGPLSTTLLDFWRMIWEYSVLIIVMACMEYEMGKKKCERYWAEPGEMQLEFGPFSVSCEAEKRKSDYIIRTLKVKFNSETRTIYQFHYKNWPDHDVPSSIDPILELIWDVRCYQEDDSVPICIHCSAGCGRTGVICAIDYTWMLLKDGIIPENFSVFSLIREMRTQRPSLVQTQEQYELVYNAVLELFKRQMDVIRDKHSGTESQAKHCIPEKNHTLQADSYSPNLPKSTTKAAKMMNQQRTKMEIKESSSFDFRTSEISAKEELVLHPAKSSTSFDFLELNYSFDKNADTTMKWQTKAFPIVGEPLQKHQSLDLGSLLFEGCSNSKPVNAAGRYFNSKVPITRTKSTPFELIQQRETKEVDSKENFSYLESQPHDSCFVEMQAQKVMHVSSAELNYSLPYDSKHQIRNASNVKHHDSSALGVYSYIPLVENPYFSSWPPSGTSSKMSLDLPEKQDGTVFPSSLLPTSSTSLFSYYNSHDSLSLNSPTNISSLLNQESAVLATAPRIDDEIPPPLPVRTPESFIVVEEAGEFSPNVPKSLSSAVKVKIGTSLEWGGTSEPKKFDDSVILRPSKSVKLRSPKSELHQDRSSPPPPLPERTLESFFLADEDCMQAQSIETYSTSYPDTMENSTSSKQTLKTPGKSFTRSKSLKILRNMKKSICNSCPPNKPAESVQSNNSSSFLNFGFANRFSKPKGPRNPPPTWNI
row,SMILES,inhibition
1,Brc1ccc(C2Nc3cccc4cccc(c34)N2)o1,80.6% (active)
2,CN(CC(=O)Nc1ccc(F)cc1)C(=O)CSc1nc2ncc(Cl)cc2[nH]1,-4.4%
3,NC(=O)Nc1ccccc1C(=O)NCCc1ccccc1,65% (active)
4,COc1ccc(OC(C)C(=O)N2CCC(C)CC2)cc1 (centres undefined),-5.6%
5,Nc1nc(NCCN2CCOCC2)nc(NCc2ccccc2)c1[N+](=O)[O-],-6%
6,CSCCC(NC(=O)c1ccccc1)C(=O)N(C)CC(=O)Nc1ccc(N2CCOCC2)cc1 (centres undefined),-6.8%
7,CSc1nsc(SCC(=O)Nc2cccc(C(C)=O)c2)n1,52.6% (active)
8,Cn1cc(Cl)c(C(=O)Nc2cnn(Cc3ccc(F)cc3)c2)n1,-1.2%
9,Nc1ccc(N2CCN(CCCCN3C(=O)C4CCCN4C3=O)CC2)cc1 (centres undefined),-25%
10,O=C(O)C1CCC(N2C(=O)c3c(Cl)c(Cl)c(Cl)c(Cl)c3C2=O)CC1 (centres undefined),94.2% (active)
11,O=C(O)CCC(=O)Nc1ccccc1C(=O)NCCc1ccccc1,2.9%
12,COc1cc(/C=C2\SC(=O)N(CC(=O)Nc3cccc(C)c3)C2=O)cc([N+](=O)[O-])c1O,4.5%
13,CC(C)C(OC(=O)c1cc2occc2n1C)C(=O)NCc1ccc2c(c1)OCO2 (centres undefined),3.8%
14,FC(F)(F)c1cc(Cl)c2nnc(-c3cccnc3)n2c1,-4.4%
15,Cc1ccc(CNS(=O)(=O)c2ccc(C(C)(C)C)cc2)n1C,-5.6%
16,COc1ccc(Cn2c3nc4ccccc4nc3c3c(=O)n(Cc4ccco4)cnc32)cc1,24.1%
17,Cc1ccc(OCC(O)CNS(=O)(=O)c2ccccc2C(=O)O)cc1 (centres undefined),-4.9%
18,CCCCCOc1ccc(CN2CCOCC2)cc1Cl,50.2% (active)
19,CCN(CCO)Cc1csc2ccc(Cl)cc12,-3.3%
20,O=C(O)C1CCCCC1C(=O)Nc1ccc(Cl)cc1 (centres undefined),-1.6%
21,Cc1cccc(NC(=O)Nc2cccc(C)n2)n1,-5.9%
22,O=C(NNC(=O)c1ccccc1)C(=O)N1CCCCC1,2.5%
23,CCCC(=O)NC(=S)Nc1ccccc1F,-10.5%
24,O=C1C=C(NCCNc2c(F)c(F)c(CO)c(F)c2F)CCC1,72.7% (active)

row,SMILES,inhibition
1,C=CCSc1nc2sc(-c3ccccc3)cc2c(=O)n1N,-7.2%
2,COc1cccc(C(=O)Nc2cccc(-c3ccc4nncn4n3)c2)c1OC,-0.4%
3,COc1ccc([N+](=O)[O-])cc1NC(=S)NC(NC(=O)C(c1ccccc1)c1ccccc1)C(Cl)(Cl)Cl (centres undefined),8%
4,CCN1C(=O)C(CC(=O)Nc2ccc(OC)cc2)N(CCN2CCOCC2)C1=S (centres undefined),-9.2%
5,COc1ccc2[nH]c(=O)c(CN(c3ccccc3OC)S(=O)(=O)c3ccccc3)cc2c1,-5.9%
6,Cc1nnc(C)n1/N=C/c1ccccc1,-11%
7,COC(=O)C1=NN(C(=O)c2ccc(Br)cc2)C(O)(C(C)(C)C)C1 (centres undefined),-3.5%
8,CCOC(=O)c1c(-c2ccc(-c3ccccc3)cc2)csc1NC(=O)C1C2CCC(O2)C1C(=O)O (centres undefined),20.8%
9,COc1ccccc1OCC(=O)N(Cc1nc(-c2ccccc2)no1)C(C)C,-3.5%
10,CCC(=O)NC(=S)Nc1ccc(NC(=O)COc2ccccc2)cc1,-2.2%
11,CC(=O)Nc1ccc(S(=O)(=O)NNC(=O)COc2ccc(C(C)(C)C)cc2)cc1,-2.6%
12,CC1=NN(C(=O)Cn2ccc([N+](=O)[O-])n2)C(O)(C(F)(F)F)C1 (centres undefined),-3.6%
13,O=C(NC1CCCCCC1)C(=O)NC1CCCC1,-2.9%
14,COc1ccccc1CNC(=O)c1cc2sccc2n1C,-5.5%
15,NC(=O)c1nc(-c2cccs2)nc2c1[nH]c(=O)n2-c1ccc(F)cc1,-3.8%
16,CO/C([O-])=N/c1c[n+](-c2ccc(Cl)cc2)no1,-3.1%
17,C/C(=N\NC(=O)C(=O)Nc1cccc(Cl)c1C)c1ccncc1,-8%
18,Cc1ccc(-c2csc(=S)[nH]2)cc1,-4%
19,CSc1nc2ccc(NS(=O)(=O)c3ccc(Cl)s3)cc2s1,1.1%
20,O=C(CSc1ccc2c(c1)OCCO2)Nc1ccc(Cl)cn1,-8.6%
21,O=C(O)c1ccc(NC(=S)NC(=O)c2ccc(-c3ccc(Br)cc3)o2)cc1,86.9% (active)
22,Cc1cccc(C)c1NC(=O)Cn1c(=O)n(CCCC(=O)NC2CCN(Cc3ccccc3)CC2)c(=O)c2ccccc21,-5.3%
23,CCc1ccc(NC(=O)CS(=O)CC(=O)NCC2OCCc3ccccc32)cc1 (centres undefined),-6.3%
24,COc1ccc(Cc2nnc(NC(=O)c3ccccc3F)s2)cc1OC,66.6% (active)

row,SMILES,inhibition
1,N#CCN(CC#N)C(=O)C1c2ccccc2Oc2ccccc21,-3.9%
2,COc1ccc(-c2sc3ccccc3c2C#CC2(O)CCCCC2)cc1,-5%
3,CCN(CC)CCCNC(=O)Cn1ncn2cccc2c1=O,-3.9%
4,CC(=O)N1CCCN(Cc2cn(-c3cccc(C)c3)nc2-c2cccc(F)c2)CC1,-2.6%
5,CCN(CCCNC(=O)C1CCN(S(=O)(=O)c2cccc3nonc23)CC1)Cc1ccccc1,-4.7%
6,CCCc1nc2ccc([N+](=O)[O-])cc2[nH]1,-5.4%
7,Fc1ccccc1Cn1nnc2c(NCCc3ccccn3)ncnc21,-5.2%
8,CCc1ccc2c(CC(=O)Nc3nnc(C4CC4)s3)coc2c1,-7.3%
9,O=C(Nc1cc(Cl)cc(Cl)c1)C(NCC1CCCO1)c1ccccc1 (centres undefined),0%
10,COc1ccc(S(=O)(=O)N2CCc3ccccc32)cc1C(=O)OCc1c(C)noc1C,1%
11,O=C1C2C(C(=O)N1/N=C/c1cc([N+](=O)[O-])ccc1O)C1C=CC2C12CC2 (centres undefined),0.1%
12,COc1ccc(NS(=O)(=O)c2ccc3c(c2)[C@H]2C=CC[C@H]2[C@@H](c2ccc(C(=O)O)cc2)N3)cc1,4.5%
13,O=S(=O)(CCCc1ccccc1)c1ncn[nH]1,-3%
14,COc1cccc(C(=O)NNC(=O)C(=O)N2CCCCC2)c1,-8.5%
15,COc1ccccc1CC(=O)Nc1ccc(S(=O)(=O)N2CCN(C)CC2)cc1,-10.4%
16,COCC(=O)N(Cc1cc2ccc(C)cc2[nH]c1=O)c1cccc(C)c1,-1%
17,CCOc1ccc(Nc2nc(N)c([N+](=O)[O-])c(N3CCN(CC)CC3)n2)cc1,-3.7%
18,O=C(Nc1ccc2nc(-c3ccco3)c(-c3ccco3)nc2c1)N1CCCCCC1,17.4%
19,Cc1ccc(-n2c(=O)c3cc4c(=O)n(-c5ccc(C)c(C)c5)c(=O)c4c(C(=O)c4ccc(C(=O)O)cc4)c3c2=O)cc1C,85.8% (active)
20,C=CCC(C(=O)OC)(C(=O)OC)c1ccccc1[N+](=O)[O-],-9.5%
21,CC(=O)c1ccc2noc(-c3cccc(C)c3)c2c1,8.5%
22,COc1ccc(-c2nc(SC)n(C(=O)c3ccco3)n2)cc1,-4.5%
23,CCOC(=O)c1ccc(NC(=S)NC(=O)c2nn(CC)cc2Br)cc1,1.9%
24,CSCC[C@H](NC(=O)Nc1cccc(C(F)(F)F)c1)C(=O)O,61.2% (active)

row,SMILES,inhibition
1,N#Cc1ccc(N/N=C/c2cn(-c3ccccc3)nc2-c2ccccc2)c([N+](=O)[O-])c1,-1.1%
2,CCOC(=O)c1ccc(NC(=S)NC(=O)COc2ccccc2)cc1,69.2% (active)
3,CCCc1cc(-c2n[nH]c(=S)n2CC(C)C)cs1,58.3% (active)
4,COCCn1c(=O)c2cc3c(=O)n(CCOC)c(=O)c3cc2c1=O,-8.5%
5,Cc1cccc(C)c1N1CCN(c2n[nH]c(N)n2)CC1,-8.3%
6,O=C1NC(c2ccc(Br)cc2)=N/C1=C/c1ccco1,9.9%
7,CCC1CCCCN1CCCNC(=O)c1ccc(CS(=O)(=O)c2ccccc2C)o1 (centres undefined),-13.2%
8,c1ccc(-c2nc(-c3ccccn3)nc(-c3ccccn3)n2)nc1,-4%
9,COC(=O)N/N=C(\C)c1ccc2ccccc2c1OC(F)F,68% (active)
10,CC(=O)N1CCc2c(sc3c2c(=O)n(-c2ccccc2)c(=O)n3CC(=O)NCC2CCCO2)C1 (centres undefined),-11%
11,CCNC(=S)N/N=C(\C)c1ccc2ccccc2c1OC(F)F,4%
12,O=C(Nc1ccc(Cl)cc1)c1ccc(OC2CSC2)cc1,67.9% (active)
13,Cc1noc(NS(=O)(=O)c2ccc(NC(=O)c3nn(-c4ccccc4)ccc3=O)cc2)c1C,53.3% (active)
14,O=S(=O)(c1ccc(Br)cc1)c1nc(-c2ccccc2)oc1NCCN1CCOCC1,-4.8%
15,CCC1CCCCN1CCCNC(=O)c1ccc(CS(=O)(=O)Cc2ccc(Cl)cc2)o1 (centres undefined),-7.2%
16,CC(OC(=O)c1ccc(NS(=O)(=O)c2ccc3[nH]c(=O)[nH]c3c2)cc1)C(N)=O (centres undefined),-4.3%
17,CCCC(=O)NCCc1cc2ccc(C)c(C)c2[nH]c1=O,67.2% (active)
18,COc1cc2c(C(=O)Nc3ccccc3F)cn(C)c(=O)c2cc1OC,-10.5%
19,CCCCC(CC)C(=O)NCc1ccc(F)cc1 (centres undefined),-9.2%
20,O=C1/C(=C2\C(=O)N(Cc3ccc(F)cc3)c3ccccc32)SC(=S)N1CCS(=O)(=O)O,-1.2%
21,CCC(=O)Nc1ccc(/C(C)=N/NC(=O)c2c(-c3ccccc3Cl)noc2C)cc1,-2.5%
22,N#Cc1c(N2CCCC2)nc(N)c2c(N)nc(N3CCCC3)cc12,65.7% (active)
